Bioassay records deposited in PubChem BioAssay by several laboratories.
RTF Ca sens act – increases calcium sensitivity of human cardiac regulated thin filaments; activation, % at 7.2 µM; hit rate 0.24% among 340,000; P19429+P45379; IANBD-labeled TnC RTF fluorescence at EC20 calcium; 0% EC20 calcium, 100% full calcium;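 active means activation above the mean over all tested compounds plus 3 SD, cut at about 30% in these data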;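 further: rise in fluorescence read as greater calcium sensitivity of cardiac thin filaments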
Cardiac RTF inh – cardiac RTF calcium desensitization | P19429+P45379 | hit rate 0.12% among 340,000 | AID 493244 | inhibition, % at 7.15 µM | IANBD-labeled cardiac RTF, Ca2+ fluorescence;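 active means inhibition above the mean inhibition of all tested compounds plus 3 SD, cut at about 17% in these data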;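 further: assay run at fixed EC70 calcium of 1.6 mM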
CRFR2-BP ag – agonists of human CRF-binding protein/CRF-R2 receptor complex. HEK293 CRF-R2/CRF-BP, calcium dye fluorescence (FLIPR); percent of saturating CRF peptide response. activation, % at 13.2 µM. hit rate 0.46% among 350,000. AID 588473;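 active means activation of at least 50%, plus an integration ratio under a set limit after plate pattern correction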;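 further: plate controls were neutral control wells without compound for no effect and CRF at EC100 for full effect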
IDE cell activ – activators of human insulin-degrading enzyme in cells; HEK cells, FAbeta-B cleavage, fluorescence polarization; 0% vehicle, 100% cell-free pure enzyme wells; activation, % at 5.96 µM; hit rate 0.073% among 340,000;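 active means activation above the mean of all tested compounds plus 3 SD, set per screening campaign, cut at about 17% in these data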
CRFBP-R2 block – CRF-BP/CRF-R2 complex antagonism; HEK293 CRF-R2/CRF-BP, CRF-induced calcium fluorescence; inhibition, % at 11.8 µM; hit rate 0.59% among 350,000;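 active means inhibition of the ligand-induced calcium signal above about 50% at the single tested concentration, limit read from the data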
IDE inh – inhibitors of human insulin-degrading enzyme in cells. HEK cells, FAbetaB cleavage, fluorescence polarization. AID 434962. hit rate 0.41% among 320,000. P14735. inhibition, % at 5.59 µM;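 active means percent inhibition above the average of all tested compounds plus 3 SD, set per screening campaign, cut at about 16% in these data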;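 further: IDE supplied by intact live HEK cells; FP after avidin binding of uncleaved biotin substrate so inhibition keeps polarization high; 0% = DMSO wells and 100% = 60 µM reference IDE inhibitor Ii1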
RTF inh confirm – confirmation of inhibitors of cardiac thin filament calcium sensitivity | reconstituted cardiac thin filaments, calcium sensitivity fluorescence | hit rate 8% among 360 | inhibition, % at 7.15 µM | shares compounds with Cardiac RTF inh | AID 504635; in the data active means inhibition above about 18%
* marks the source's active call; other numbers are inactive results; i = inactive; . = no result given; + = active, no number; ! = a repeat was not active. Only some compounds are listed: those with a hit (about 1.5% of all), similar ones and a draw of the others.

SMILES	RTF Ca sens act	Cardiac RTF inh	CRFR2-BP ag	IDE cell activ	CRFBP-R2 block	IDE inh	RTF inh confirm
Cc1ccccc1-n1c([C@@H]2C[C@H]2c2ccccc2)n[nH]c1=S	4	-3	1	4	-27	-6	.
COc1ccc(C(=O)c2ccccc2O)c(O)c1	-6	17*	-1	5	33	-3	-3
COc1ccc(N2N=NN(C(C)C)C2=C(Cl)c2nnnn2-c2ccc(OC)cc2)cc1	0	-4	-5	-7	-11	.	.
CC1(C)C(/C=C/C=C/C=C/C=C2\N(CCCCS(=O)(=O)O)c3ccc4ccccc4c3C2(C)C)=[N+](CCCCS(=O)(=O)[O-])c2ccc3ccccc3c21	-11	20*	2	-9	69*	21*	-46
Cc1cnc(NC2=NCCC2)s1	-9	45*	4	2	-3	0	-3
CN1C2CCC1CC(OC(=O)C(CO)c1ccccc1)C2 (stereo unspecified)	i	+	-2	4	1	1	i
COc1cc(/C=N/NC(=O)c2c(C)nnn2-c2nonc2N)ccc1O	-2	17*	-2	5	7	-1	5
CCN1CCN(C(=O)c2cc3ccc(OC)cc3[nH]2)CC1	4	-4	6	-1	17	5	.
CC1(C)CC[C@]2(C(=O)O[C@@H]3OC(CO)[C@@H](O)[C@H](O)[C@H]3O)CC[C@]3(C)C(=CCC4[C@@]5(C)CC[C@H](O[C@@H]6OC(C(=O)O)[C@@H](O)[C@H](O)[C@H]6O)C(C)(C)C5CC[C@]43C)[C@@H]2C1 (stereo partly specified)	0	-11	48	2	-78	-4	.
Cc1ccc(S(=O)(=O)Nc2ccccc2-c2ccccc2NS(=O)(=O)c2ccc(C)cc2)cc1	-3	-1	-1	0	19	4	.
O=C(OCC1CC(c2ccccc2)=NO1)c1ccc(Br)cc1 (stereo unspecified)	2	18*	-2	2	24	0	-1
COc1ccccc1C(=O)N/N=C/c1c[nH]c2ccccc12	-3	-4	-1	-2	11	-8	.
CCS(=O)(=O)c1ccc(C(=O)NC2CC2)c(Cl)c1Cl	3	-8	-4	-2	30	0	.
CCc1nnc(NC(=O)OCc2ccccc2)s1	2	17*	-1	2	-17	3	-1
COC(C(=O)Nc1ccc(S(=O)(=O)Nc2ccc(F)cc2)cc1)c1ccccc1 (stereo unspecified)	4	-22	12	2	-36	-1	.
CCOCc1c(C(=O)NC2CCCCCC2)oc2ccccc12	4	-8	-1	6	-15	10	.
N#Cc1c(F)cccc1N1CCN(Cc2ccc3c(c2)OCO3)CC1	-5	18*	0	1	-3	3	-2
NS(=O)(=O)c1ccc(CCNS(=O)(=O)c2cccc3nsnc23)cc1	-9	-4	-1	2	-3	1	.
c1cnc2c(c1)ccc1cccnc12	0	18*!	-1	0	2	0	-7
Cc1cccc(NC(=O)C(C)OC(=O)CNC(=O)C2CCCCC2)c1 (stereo unspecified)	.	.	-1	.	-10	.	.
CC(C)Cn1c(/C=C/c2ccco2)nc2ccccc21	8	18*	20	-1	7	0	-5
O=C(COC(=O)c1ccc([N+](=O)[O-])o1)NC1CCCc2ccccc21 (stereo unspecified)	-2	-6	-1	0	12	2	.
O=C(Nc1ccc(N2CCOCC2)c(S(=O)(=O)Nc2ccccc2Cl)c1)c1ccc(F)cc1	-9	24*	19	4	-12	-5	1
CCOC(=O)c1c(N)sc2c(OC)c(Br)ccc12	-8	21*	0	-4	-14	9	-6
CC(C(=O)O)N1C(=O)/C(=C/C=C/c2ccco2)SC1=S (stereo unspecified)	-51	87*	6	-6	-7	0	40*
O=C1/C(=C/C=C/c2ccco2)SC(=S)N1NS(=O)(=O)c1ccccc1	-40	71*	6	-5	9	2	3
COc1ccccc1NS(=O)(=O)c1cc(NC(=O)c2sccc2C)ccc1N1CCCC1	-5	25*	6	-1	47	-2	3
